# From PubChem BioAssay (NCATS)
# Values without a mark were called inactive. Results filed as inconclusive are left out. Calls of active or inactive are those of the source. Unless noted, calls come from the whole dose curve; as a rule, active = well fitted curve in the direction sought with a large enough effect; inconclusive = small, poorly fitted or top-dose-only effect, or another doubt; inactive = no such curve, though single readings can be large; an effect the other way counts as inactive or inconclusive.
# Legend:
# [1] = biological target: Lysosomal acid glucosylceramidase (Homo sapiens) (UniProt P04062); test: Glucocerebrosidase-p2 (AID 348; in the data active = potency below about 10 µM; note: potency is the fitted concentration of half-maximal effect); conditions: purified GBA, blue fluorogenic substrate, 40 min
# Lysosomal acid glucosylceramidase (Homo sapiens), sequence (P04062 whole entry, looked up): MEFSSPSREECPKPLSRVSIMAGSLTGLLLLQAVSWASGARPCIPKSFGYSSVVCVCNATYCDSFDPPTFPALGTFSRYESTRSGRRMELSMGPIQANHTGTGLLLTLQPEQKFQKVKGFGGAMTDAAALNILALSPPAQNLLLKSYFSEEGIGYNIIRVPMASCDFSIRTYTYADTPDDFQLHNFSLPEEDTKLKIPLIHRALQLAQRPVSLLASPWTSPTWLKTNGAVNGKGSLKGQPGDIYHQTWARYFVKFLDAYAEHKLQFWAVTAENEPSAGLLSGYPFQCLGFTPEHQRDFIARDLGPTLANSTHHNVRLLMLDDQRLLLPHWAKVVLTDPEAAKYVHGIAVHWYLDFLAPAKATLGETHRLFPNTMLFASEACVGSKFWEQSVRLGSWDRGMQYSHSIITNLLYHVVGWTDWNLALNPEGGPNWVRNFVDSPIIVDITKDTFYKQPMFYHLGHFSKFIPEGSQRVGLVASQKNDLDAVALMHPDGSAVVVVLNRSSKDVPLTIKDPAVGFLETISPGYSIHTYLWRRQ
# Summary of the method: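 Normal human glucocerebrosidase (0.2 nM) with blue fluorogenic substrate (80 uM final) in citrate/phosphate pH 5.9 with 10mM sodium taurocholate, 0.01% tween-20; 40 min RT, NaOH/glycine stop; fluorescence Ex 365/Em 440; AC50 from a titration from 0.6 nM upwards.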
# [2] = biological target: Cytochrome P450 1A2 (Homo sapiens) (UniProt P05177); test: p450-cyp1a2 (AID 410; calls by dose curve; note: potency is the fitted concentration of half-maximal effect); conditions: recombinant CYP1A2, luciferin-ME demethylation, luminescence; series mostly up to 11.4 µM
# Cytochrome P450 1A2 (Homo sapiens), sequence (P05177 whole entry, looked up): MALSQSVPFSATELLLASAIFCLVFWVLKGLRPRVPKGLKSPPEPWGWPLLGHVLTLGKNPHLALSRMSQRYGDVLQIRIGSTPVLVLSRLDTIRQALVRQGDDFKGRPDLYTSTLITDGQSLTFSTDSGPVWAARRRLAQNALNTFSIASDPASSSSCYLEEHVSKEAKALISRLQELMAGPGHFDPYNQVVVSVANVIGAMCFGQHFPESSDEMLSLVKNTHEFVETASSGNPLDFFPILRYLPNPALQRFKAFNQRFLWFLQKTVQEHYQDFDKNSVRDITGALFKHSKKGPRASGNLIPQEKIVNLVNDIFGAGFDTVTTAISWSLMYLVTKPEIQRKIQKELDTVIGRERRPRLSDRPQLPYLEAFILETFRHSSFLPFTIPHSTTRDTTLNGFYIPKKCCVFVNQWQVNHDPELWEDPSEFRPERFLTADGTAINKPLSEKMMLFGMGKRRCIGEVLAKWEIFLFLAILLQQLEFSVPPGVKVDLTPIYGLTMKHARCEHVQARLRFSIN
# Summary of the method: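 O-Demethylation of luciferin 6' methyl ether by human CYP1A2 is monitored as luciferase luminescence. Substrate sits at Km (100uM); enzyme is 20nM. Values are scaled to 57 uM furafylline as maximal inhibition.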
# [3] = Cell Viability - Jurkat (AID 426;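 active = dose-dependent loss of cell ATP signal giving a full or clear fitted curve, ranked by lower potency value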; note: potency is the fitted concentration of half-maximal effect); conditions: qHTS
# Summary of the method: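 Cells of the human T-cell leukemia line Jurkat (E6-1) are seeded at 5000 per well, treated with compound across a concentration range for 40 hours at 37 °C, then lysed with CellTiter-Glo; luminescence reports ATP.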
# [4] = Cell Viability - Hek293 (AID 427;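 active = compounds whose dose-response curve shows a full or clear partial loss of cell viability, called from curve shape rather than a numeric limit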;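 note: potency is the fitted concentration of half-maximal effect; cells exposed to compound for 40 hours at 37 °C before reading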); conditions: qHTS
# Summary of the method: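 HEK293 cells in complete medium were exposed to compound for 40 hr at 37 °C, then cellular ATP was read by CellTiter-Glo luminescence. Data were normalized to DMSO (basal) and 100 uM tamoxifen (100% inhibition), and AC50 came from Hill fits.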
# [5] = Cell Viability - HepG2 (AID 433; calls by dose curve;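 note: potency is the fitted concentration of half-maximal effect; potency for ATP loss meaning cytotoxicity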); conditions: qHTS
# Summary of the method: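 Cytotoxicity is scored as loss of intracellular ATP in HepG2 cells exposed to compounds for 40 h. Concentration-response curves, normalized to DMSO and 100 uM tamoxifen, give AC50 values.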
# [6] = Stat Signaling Pathway (AID 446; active = well fitted curve in either direction with a large enough effect, not every such curve was filed as active;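 note: ME-180 cervical cancer cells given 40 pM IL-6 alongside compound; SIE-controlled beta-lactamase reporter measured as 460/530 nm FRET emission ratio; % is set by controls: 0 for no effect and ±100 for the full control effect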); conditions: ME-180 (cervical carcinoma) SIE beta-lactamase reporter, IL-6 stimulated, 5 h; at 7.69 µM (top of the series) unless noted
# Summary of the method: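 Normalization used AC90 stimulation (300 pM IL-6) and AC90 inhibition (125 nM pan-JAK inhibitor at 40 pM IL-6). The underlying signal is SIE-driven beta-lactamase in ME-180 cells after 5 h IL-6 exposure with compound.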
# [7] = biological target: Glucocorticoid receptor (Homo sapiens) (UniProt P04150); test: GR-GFP Redistribution (AID 450;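 active = compounds whose dose series gives a full or clear partial fitted curve of increased nuclear translocation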; note: potency is the fitted concentration of half-maximal effect); conditions: U2OS GR-GFP nuclear translocation, laser cytometry, 2 h
# Glucocorticoid receptor (Homo sapiens), sequence (P04150 whole entry, looked up, the tested form may be a part): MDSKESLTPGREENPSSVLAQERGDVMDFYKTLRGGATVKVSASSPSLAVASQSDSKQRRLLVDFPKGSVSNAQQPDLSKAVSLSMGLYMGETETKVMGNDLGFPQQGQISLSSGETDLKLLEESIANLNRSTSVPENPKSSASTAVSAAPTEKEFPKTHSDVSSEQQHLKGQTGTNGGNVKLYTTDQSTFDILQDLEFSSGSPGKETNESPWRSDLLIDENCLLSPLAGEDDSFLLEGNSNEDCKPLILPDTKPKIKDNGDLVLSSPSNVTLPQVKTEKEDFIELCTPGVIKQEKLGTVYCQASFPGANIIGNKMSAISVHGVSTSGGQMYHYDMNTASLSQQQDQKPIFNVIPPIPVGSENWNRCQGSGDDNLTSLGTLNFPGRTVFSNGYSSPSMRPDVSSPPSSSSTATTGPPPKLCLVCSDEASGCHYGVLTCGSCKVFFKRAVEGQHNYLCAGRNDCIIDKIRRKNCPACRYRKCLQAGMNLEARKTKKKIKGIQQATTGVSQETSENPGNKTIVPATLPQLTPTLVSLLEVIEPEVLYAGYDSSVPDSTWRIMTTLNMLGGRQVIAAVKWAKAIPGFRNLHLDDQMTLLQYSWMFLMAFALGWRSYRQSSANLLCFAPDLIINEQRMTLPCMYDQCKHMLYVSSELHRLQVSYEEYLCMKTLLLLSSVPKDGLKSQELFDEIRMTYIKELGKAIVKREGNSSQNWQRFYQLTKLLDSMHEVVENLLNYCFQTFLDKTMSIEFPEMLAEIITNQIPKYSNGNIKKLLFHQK
# [8] = biological target: Glucocorticoid receptor (Homo sapiens) (UniProt P04150); test: GR-EFC Redistribution (AID 451; calls by dose curve; note: potency is the fitted concentration of half-maximal effect); conditions: CHO-K1 GR-EFC translocation, beta-gal luminescence, 2 h
# Summary of the method: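 Translocation of GR-ED fusion to nuclear EA restores b-gal, read by luminescence after 1 h room-temperature detection. Engineered CHO-K1 biosensor cells, 1,000/well, exposed 2 h at 37 C to titrations up to 46 uM final.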
# [9] = Cell Viability - NIH 3T3 (AID 541); conditions: NIH 3T3 cell viability, qHTS; activity change, negative = cytotoxicity: at 92.2 µM (top of the series); note: potency is the fitted concentration of half-maximal effect; nearly all actives have a fitted effect of over 25% in size
# Summary of the method: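 Cells seeded at 1000/well, rested 5 hr at 37 °C, then dosed and incubated 40 hr at 37 °C. CellTiter-Glo added, 20 min room temperature, luminescence read. AC50 by Hill fit.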
# [10] = Cell Viability - HUV-EC-C (AID 542); conditions: HUV-EC-C endothelial cell viability, qHTS; series mostly up to 92.2 µM; note: potency is the fitted concentration of half-maximal effect; nearly all actives have a fitted effect of over 35% in size
# Summary of the method: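 Cells were seeded at 1000 per well and incubated 5 hr at 37 °C before compound addition. After 40 hr at 37 °C, CellTiter-Glo reagent was added for 20 min and luminescence read. AC50 values came from Hill-equation modelling.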
# [11] = Cell Viability - H-4-II-E (AID 543); conditions: H-4-II-E rat hepatoma viability; series mostly up to 92.2 µM; note: potency is the fitted concentration of half-maximal effect; nearly all actives have a fitted effect of over 35% in size
# Summary of the method: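 Cells seeded at 1500 per well and rested 5 hr; compounds added; 40 hr incubation at 37 °C; CellTiter-Glo added, 20 min at room temperature; luminescence read. Hill-equation fits gave AC50.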
# [12] = Cell Viability - SH-SY5Y (AID 544); conditions: SH-SY5Y neuroblastoma cell viability; viability change, negative = cytotoxic: at 92.2 µM (top of the series); note: nearly all actives have a fitted effect of over 55% in size
# Summary of the method: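 Cells were plated at 1500 per well and allowed 5 hr at 37 °C. Compounds were added across a concentration range and incubated 40 hr at 37 °C. CellTiter-Glo was added for 20 min at room temperature before luminescence reading.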
# [13] = Cell Viability - Mesenchymal (AID 546); conditions: mesenchymal cells viability, qHTS; activity change, negative = cytotoxicity: at 91.7 µM (top of the series);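 note: potency is the fitted concentration of half-maximal effect; cells exposed to compound for 40 hours before reading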
# Summary of the method: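 CellTiter-Glo luminescence (intracellular ATP, 20 min room temperature) after 40 hr compound exposure at 37 °C of 1000 glomerulus-derived human kidney mesenchymal cells/well; AC50 values obtained by fitting qHTS concentration-response data to the Hill equation.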
# [14] = biological target: 3',5'-cyclic-AMP phosphodiesterase 4B (Homo sapiens) (UniProt Q07343); test: qHTS Assay for Inhibitors of PDE-IV (AID 607; active = well fitted activation curve with a large enough effect in the main read-out, with a control signal flat, not every such curve was filed as active; note: % of control where 0% means no effect); conditions: HEK293 ACTOne CNG channel cells, membrane potential fluorescence; series mostly up to 22.9 µM
# 3',5'-cyclic-AMP phosphodiesterase 4B (Homo sapiens), sequence (Q07343 whole entry, looked up): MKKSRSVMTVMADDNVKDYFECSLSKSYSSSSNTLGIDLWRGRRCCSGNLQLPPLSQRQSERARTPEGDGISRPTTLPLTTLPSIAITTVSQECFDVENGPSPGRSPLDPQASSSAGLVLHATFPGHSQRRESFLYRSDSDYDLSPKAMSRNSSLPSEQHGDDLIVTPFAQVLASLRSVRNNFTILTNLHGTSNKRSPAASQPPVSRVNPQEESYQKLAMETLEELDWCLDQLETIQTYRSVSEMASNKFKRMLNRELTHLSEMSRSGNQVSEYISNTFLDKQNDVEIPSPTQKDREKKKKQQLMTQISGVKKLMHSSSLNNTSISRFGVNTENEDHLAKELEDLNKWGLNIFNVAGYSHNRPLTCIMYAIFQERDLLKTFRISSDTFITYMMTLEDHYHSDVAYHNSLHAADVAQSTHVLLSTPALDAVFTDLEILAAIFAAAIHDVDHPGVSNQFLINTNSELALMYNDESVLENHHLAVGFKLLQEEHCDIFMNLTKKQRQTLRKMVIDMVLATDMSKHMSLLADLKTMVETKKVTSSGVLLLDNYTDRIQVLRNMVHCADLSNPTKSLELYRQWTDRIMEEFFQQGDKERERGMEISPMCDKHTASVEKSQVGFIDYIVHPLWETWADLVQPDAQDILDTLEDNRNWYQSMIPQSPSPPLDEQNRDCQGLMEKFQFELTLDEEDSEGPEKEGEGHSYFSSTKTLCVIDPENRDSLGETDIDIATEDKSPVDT
# Summary of the method: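 HEK293 ACTOne cells with CNG channel (1000/well), endogenous PDE4; membrane potential dye, compounds up to 22.9 uM final. Fluorescence Ex 535/Em 590; RO 20-1724 (100 uM final) as reference.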
# [15] = Cellular Toxicity (caspase-3) HepG2 (AID 654); conditions: HepG2 caspase-3 activation, luminescence; series mostly up to 92.2 µM;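 note: cells exposed to compound for 16 hours before reading; 0% = DMSO alone and 100% = caspase signal from 100 µM tamoxifen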
# Summary of the method: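 Caspase 3/7 activation in HepG2 is measured as rising luminescence after a 16 hr treatment at 37 °C. Values are scaled between DMSO basal and 100 uM tamoxifen, and AC50 is fitted with the Hill equation.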
# [16] = Cellular Toxicity (caspase-3) Jurkat (AID 655); conditions: Jurkat caspase-3 activation, luminescence; caspase-3 activation: at 92.2 µM (top of the series), DMSO = 0%, tamoxifen = 100%;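 note: cells exposed to compound for 16 h at 37 °C before reading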
# Summary of the method: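 Caspase 3/7 activation is scored as increased luminescence in Jurkat cells cultured with compound for 16 hours in complete medium. AC50 values come from Hill fits of qHTS concentration-response data normalized to DMSO and 100 uM tamoxifen controls.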
# [17] = Cellular Toxicity (caspase-3) HUV-EC-C (AID 656); conditions: HUV-EC-C cells, caspase-3 activation (apoptosis); series mostly up to 92.2 µM;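 note: cells exposed to compound for 16 h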
# Summary of the method: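 Read-out: luminescence proportional to caspase 3/7 activity, measured 20 min after adding Caspase-Glo 3/7 reagent. Cells (HUV-EC-C) had received compound for 16 hr at 37°C. Increases relative to DMSO and 100 uM tamoxifen gave concentration-response AC50 values.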
# [18] = Cellular Toxicity (caspase-3) SHSY5Y (AID 657); conditions: SH-SY5Y caspase-3 activation; series mostly up to 91.7 µM;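 note: cells exposed to compound for 16 hours at 37 °C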
# Summary of the method: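 Cells plated and incubated 5 h at 37 °C, dosed over a concentration range, incubated 16 h, then given Caspase-Glo 3/7 reagent for 1 h at room temperature before luminescence reading. Staurosporine (10 uM) defined full stimulation.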
# [19] = Cellular Toxicity (caspase-3) BJ (AID 658); conditions: BJ fibroblasts, luminescence; Potency: caspase-3 activation; series mostly up to 91.7 µM;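 note: 0% = DMSO basal and 100% = 10 µM staurosporine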
# Summary of the method: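 Caspase-Glo 3/7 luminescence, read 1 hr after reagent at room temperature, in normal BJ fibroblasts exposed 16 hours at 37 °C. AC50 values from Hill-equation concentration-response, scaled between DMSO basal and 10 uM staurosporine as 100%.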
smiles,measurement,setting,value
N=C1C=CC(=C(c2ccc(N)cc2)c2ccc(N)cc2)C=C1,Potency,[1],> 11.4 µM
same,Potency,[2],3.98 µM (active)
same,Potency,[3],15.1 µM (active)
same,Potency,[4],19.6 µM (active)
same,Potency,[5],18.6 µM (active)
same,"activity, negative = inhibition",[6],-20.9%
same,Potency,[7],> 46 µM
same,Potency,[8],> 9.22 µM
same,Potency,[9],3.16 µM (active)
same,Potency,[10],20 µM (active)
same,Potency,[11],31.6 µM (active)
same,"viability change, negative = cytotoxic",[12],-99.9% (active)
same,Potency,[13],7.94 µM (active)
same,Potency,[14],inactive
same,Potency,[15],inactive
same,Potency,[16],inactive
same,Potency,[17],inactive
same,Potency,[18],inactive
same,Potency,[19],inactive
